From PubChem BioAssay
Only some compounds are listed: those with a hit (about 3.2% of all), similar ones and a draw of the others.
ERa coact pot: ER-alpha (human) coactivator binding potentiation; TR-FRET ERalpha-LBD/SRC-Cy5 coactivator binding, 2 h; 100 = basal binding, no effect; coactivator binding (% of control), % at 25.6 µM; hit rate 1.3% among 86,000; P03372; AID 639; in the data active = activity above about 200%;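 note: binding measured in presence of low estradiol as agonist stimulus; 0% = peptide alone without receptor and 100% = receptor with peptide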
Candida biofilm: kills Candida albicans biofilms; hit rate 0.14% among 85,000; C. albicans biofilm + clotrimazole, Alamar Blue; inhibition, % at 6 µM;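 active = inhibition above 20%; inactive = inhibition below 20%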;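 note: preformed 24 hr biofilms exposed to compound for 48 hr; 0% = biofilm without compound and 100% = blank killed by clotrimazole plus chlorhexidine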
ERa coact inh: ER-alpha (human) coactivator binding inhibition; P03372; inhibition, % at 25.6 µM; AID 629; TR-FRET ER-alpha LBD / SRC-1 peptide, estradiol-bound; hit rate 1.7% among 86,000; in the data active = inhibition above about 50%;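 note: 0% = receptor plus peptide control and 100% = peptide only without receptor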
MT1-MMP txn act: MT1-MMP promoter transcription activation. HT1080 MT1-MMP promoter luciferase reporter, luminescence, overnight; hits give high values. activation factor at 10 µM. hit rate 0.16% among 86,000. AID 750;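 active = activation factor of at least 2 for MT1-MMP transcription at 10 µM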
EphB4 antag: antagonists of human EphB4-ephrin-B2 interaction; inhibition, % at 7 µM; P54760; EphB4 LBD / TNYL-RAW-Alexa532 peptide, fluorescence polarization; hit rate 0.15% among 97,000; AID 720;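 active = inhibition above the screen-wide mean inhibition plus 3 SD, cut at about 15% in these data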;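 note: 0% = DMSO wells and 100% = excess unlabeled TNYL-RAW peptide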
Target sequence (P54760 whole entry, looked up, the tested form may be a part): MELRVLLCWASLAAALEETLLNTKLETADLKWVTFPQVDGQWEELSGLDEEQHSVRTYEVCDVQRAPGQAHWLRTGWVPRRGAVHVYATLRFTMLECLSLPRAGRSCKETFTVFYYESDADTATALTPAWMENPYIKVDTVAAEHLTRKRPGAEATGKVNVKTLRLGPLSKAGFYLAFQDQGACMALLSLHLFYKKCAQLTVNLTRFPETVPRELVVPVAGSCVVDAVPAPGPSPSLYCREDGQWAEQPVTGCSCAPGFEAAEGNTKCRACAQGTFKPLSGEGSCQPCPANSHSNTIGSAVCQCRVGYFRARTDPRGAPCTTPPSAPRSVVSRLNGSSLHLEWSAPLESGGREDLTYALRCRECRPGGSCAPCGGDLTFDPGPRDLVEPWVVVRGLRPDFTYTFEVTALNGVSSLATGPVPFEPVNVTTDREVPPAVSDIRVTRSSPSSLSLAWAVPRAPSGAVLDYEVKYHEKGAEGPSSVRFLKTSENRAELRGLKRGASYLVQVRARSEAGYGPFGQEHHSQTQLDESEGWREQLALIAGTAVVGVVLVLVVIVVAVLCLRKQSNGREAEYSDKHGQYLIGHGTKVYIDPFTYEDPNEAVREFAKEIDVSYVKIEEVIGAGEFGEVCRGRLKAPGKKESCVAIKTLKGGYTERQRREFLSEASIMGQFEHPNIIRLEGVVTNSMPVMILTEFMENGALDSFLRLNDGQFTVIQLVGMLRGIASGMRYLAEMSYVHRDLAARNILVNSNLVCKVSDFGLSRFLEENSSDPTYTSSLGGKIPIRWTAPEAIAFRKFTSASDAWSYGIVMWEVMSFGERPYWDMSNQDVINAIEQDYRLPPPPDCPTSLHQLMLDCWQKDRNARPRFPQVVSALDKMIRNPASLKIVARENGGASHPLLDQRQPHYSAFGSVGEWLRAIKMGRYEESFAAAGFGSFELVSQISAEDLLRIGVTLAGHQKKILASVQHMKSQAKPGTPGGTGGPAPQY
ERb SRC1 inh: blocks coactivator binding to human estrogen receptor beta; hit rate 1.3% among 86,000; TR-FRET ER-beta LBD / SRC1-Cy5 peptide binding; receptor agonist-loaded with 1 µM estradiol; Q92731; inhibition, % at 25.6 µM; AID 633;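 active = compounds whose percent inhibition of the receptor-coactivator binding signal exceeds about 50% in the single-dose screen, limit read from the data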;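 note: 0% = receptor plus peptide wells without compound and 100% = peptide-only wells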
* hit, by the source's call; [ ] = another dose, or the depositor's remark.

How did O=C(CN1C(=O)c2cccc3cccc(c23)C1=O)N1CCCCCC1 do in these assays?
EphB4 antag: 4

What do the screens show for `COc1ccc(OC)c(N)c1`?
ERa coact pot: 0; Candida biofilm: 8; ERa coact inh: 91*[fluorescence artefact?]; MT1-MMP txn act: 1.5; EphB4 antag: 3; ERb SRC1 inh: 63*[fluorescence artefact?]

How did CC(=O)Nc1cc2c(cc1C(=O)c1ccccc1)OCCO2 do in these assays?
ERa coact pot: 67; Candida biofilm: 6; ERa coact inh: 28; MT1-MMP txn act: 1.2; EphB4 antag: 6; ERb SRC1 inh: 63*

How did CCC(=O)Oc1ccc(C/C(=N\O)c2ccc(O)cc2O)o1 do in these assays?
ERa coact pot: 13; Candida biofilm: -1; ERa coact inh: 70*[fluorescence artefact?]; MT1-MMP txn act: 1.2; EphB4 antag: 5; ERb SRC1 inh: 78*[fluorescence artefact?]

Results for COc1ccc(Cc2nnc(SCC(=O)c3ccc(OC)cc3)o2)cc1 ?
ERa coact pot: 112; Candida biofilm: 2; ERa coact inh: -7; MT1-MMP txn act: 1.1; EphB4 antag: -2; ERb SRC1 inh: -11

How did COc1ccc(C)cc1NC(=O)c1ccoc1C do in these assays?
ERa coact pot: 71; Candida biofilm: 7; ERa coact inh: 4; MT1-MMP txn act: 1.1; EphB4 antag: 1; ERb SRC1 inh: 14

How did Cc1noc(C(=O)N2CC3(C)CC2CC(C)(C)C3)c1Cl (stereo not drawn) do in these assays?
ERa coact pot: 96; Candida biofilm: 9; ERa coact inh: 5; MT1-MMP txn act: 1.1; EphB4 antag: 0; ERb SRC1 inh: -8

Results for O=C1CCC/C1=c1\s/c(=C\c2cccnc2)c(=O)n1-c1ccccc1 ?
ERa coact pot: 113; Candida biofilm: 1; ERa coact inh: -10; MT1-MMP txn act: 1; ERb SRC1 inh: -13

Results for COc1ccc(NC(=O)CSc2nc3c(cc2C#N)CN(C)CC3)cc1 ?
ERa coact pot: 34; Candida biofilm: 7; ERa coact inh: 93*[fluorescence artefact?]; MT1-MMP txn act: 1.1; ERb SRC1 inh: 56*

What do the screens show for `Cc1ccc(OCC(=O)Nc2ccc3c(c2)nc2n3CCOC2)cc1`?
ERa coact pot: 166; Candida biofilm: -3; ERa coact inh: 4; MT1-MMP txn act: 0.9; EphB4 antag: 2; ERb SRC1 inh: -4

Results for COc1ccc(C2SCC(C(=O)NCc3ccc(F)cc3)N2C(C)=O)cc1 (stereo not drawn) ?
ERa coact pot: 513*[fluorescence artefact?]; Candida biofilm: 4; ERa coact inh: -7; EphB4 antag: 4; ERb SRC1 inh: 7

How did Cc1cc(C)c2c(=O)[nH]n(C(C)C)c2n1 do in these assays?
ERa coact pot: 295*; Candida biofilm: 13; ERa coact inh: -20; MT1-MMP txn act: 1; ERb SRC1 inh: -17

How did COc1ccc(C2=Nn3c(nnc3-c3cccnc3)SC2)cc1 do in these assays?
ERa coact pot: 99; Candida biofilm: 11; ERa coact inh: -10; MT1-MMP txn act: 1; EphB4 antag: -8; ERb SRC1 inh: 58*[fluorescence artefact?]

How did CC(C)c1cccc2nc3c(c([Si](C)(C)C)c12)Cn1c-3cccc1=O do in these assays?
MT1-MMP txn act: 1.1

How did CC1(C)CCCC2=C1CC1C(=O)N(O)C(=O)C1C2 (stereo not drawn) do in these assays?
ERa coact pot: 119; Candida biofilm: -3; ERa coact inh: 0; MT1-MMP txn act: 1; EphB4 antag: 0; ERb SRC1 inh: 89*

How did CNC(=O)c1cc2cccc(OC)c2oc1=O do in these assays?
ERa coact pot: 133; Candida biofilm: 10; ERa coact inh: -4; MT1-MMP txn act: 1.1; EphB4 antag: 0; ERb SRC1 inh: -2

How did CCN(CC)c1ccc2cc(-c3nc4ccccc4[nH]3)c(=O)oc2c1 do in these assays?
ERa coact pot: 140; Candida biofilm: 4; ERa coact inh: 28; EphB4 antag: -4; ERb SRC1 inh: 6

What do the screens show for `COc1ccc(Cn2c(-c3ccco3)nc3oc4ccccc4c(=O)c3c2=O)cc1`?
ERa coact pot: 145; Candida biofilm: 5; ERa coact inh: 45; MT1-MMP txn act: 1; EphB4 antag: 0; ERb SRC1 inh: 27

How did CC(=O)N1CCN(c2ccc(Nc3ncnc4c3oc3ccccc34)cc2)CC1 do in these assays?
ERa coact pot: 34; Candida biofilm: 12; ERa coact inh: 56*[fluorescence artefact?]; MT1-MMP txn act: 1.2; EphB4 antag: -11; ERb SRC1 inh: 61*[fluorescence artefact?]

How did CCOc1cc(N2CCOCC2)c(OCC)cc1NC(=O)COc1ncnc2ccc(Br)cc12 do in these assays?
ERa coact pot: 77; Candida biofilm: 5; ERa coact inh: 54*[fluorescence artefact?]; EphB4 antag: 0; ERb SRC1 inh: 27

What do the screens show for `CC(=O)N1CC2(CC2)CC1c1ccccc1` (stereo not drawn)?
MT1-MMP txn act: 1.1

How did COC(=O)c1ccc(CSc2ncn[nH]2)o1 do in these assays?
ERa coact pot: 107; Candida biofilm: 7; ERa coact inh: -8; MT1-MMP txn act: 1.2; EphB4 antag: -2; ERb SRC1 inh: 86*[fluorescence artefact?]

How did CC(C)Cn1c(=O)c(C(=O)Nc2ccncc2)c(O)c2ccccc21 do in these assays?
ERa coact pot: 146; Candida biofilm: 1; ERa coact inh: 51*[fluorescence artefact?]; MT1-MMP txn act: 0.9; ERb SRC1 inh: 38

What do the screens show for `Cn1c(C(=O)NC2CCCCCC2)cc2c(=O)n(C)c3ccccc3c21`?
ERa coact pot: 223*[fluorescence artefact?]; Candida biofilm: 0; ERa coact inh: 23; MT1-MMP txn act: 1.1; EphB4 antag: -7; ERb SRC1 inh: 28

Results for CCC(C(=O)NC(C)(C)C)N(C(=O)Cn1nnc(-c2ccccc2F)n1)c1cccc2c1CCCC2 (stereo not drawn) ?
EphB4 antag: -6

How did COc1cc(C2C(C#N)=C(N)Oc3cc(C)n(CC4CCCO4)c(=O)c32)cc2c1OCO2 (stereo not drawn) do in these assays?
ERa coact pot: 112; Candida biofilm: 7; ERa coact inh: -5; MT1-MMP txn act: 1.1; EphB4 antag: -5; ERb SRC1 inh: -10

Results for COc1nc(-c2ccc(Cl)cc2)ccc1-c1noc(-c2ccco2)n1 ?
ERa coact pot: 376*; Candida biofilm: 5; ERa coact inh: 30; MT1-MMP txn act: 1; EphB4 antag: -4; ERb SRC1 inh: 32

Results for CCc1ccccc1NC(=O)c1cc2ncc(Br)cn2n1 ?
ERa coact pot: 81; Candida biofilm: 7; ERa coact inh: 60*[fluorescence artefact?]; MT1-MMP txn act: 1.1; EphB4 antag: 3; ERb SRC1 inh: 54*

What do the screens show for `O=c1oc2ccccc2c(Nc2ccc3ccccc3c2)c1[N+](=O)[O-]`?
ERa coact pot: 54; Candida biofilm: 8; ERa coact inh: 71*[fluorescence artefact?]; MT1-MMP txn act: 1.2; EphB4 antag: 8; ERb SRC1 inh: 18

What do the screens show for `CC(Oc1ccccc1F)C(=O)Nc1ccc2ccccc2c1` (stereo not drawn)?
ERa coact pot: 105; Candida biofilm: 8; ERa coact inh: -7; MT1-MMP txn act: 2*; EphB4 antag: -2; ERb SRC1 inh: -2
